Results published in the supplement of paper PMC7695840.
Structures can show the parent of a compound that is named as a salt.

Experiments:
[1] = system: Staphylococcus aureus MW2 delta-mecA (mecA-); assay: normalized GFP fluorescence (growth of mecA- strain) (fraction of control range); higher = more growth of mecA- strain; conditions: compound concentration: 150 uM; cefoxitin: subinhibitory; fluorescent label: GFP
In short: (§1)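 A 1:1 mix of pre-induced S. aureus MW2 cells, DsRed-labeled with the gene and GFP-labeled without it, was grown in LB with a daily-set subinhibitory antibiotic dose on 150 μM compound (1.5% DMSO) in 1536-well plates, single replicate. Growth lasted 20 h at 37 °C, 90% humidity, without shaking, and DsRed (540/590) and GFP (485/520) were then read. Channels were scaled per plate to single-strain control medians, and plates with high untreated ratios and rows with DsRed/GFP >10 were removed.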

[2] = system: Staphylococcus aureus MW2 (mecA+); assay: normalized DsRed fluorescence (growth of mecA+ strain) (fraction of control range); higher = more growth of mecA+ strain; conditions: compound concentration: 150 uM; cefoxitin: subinhibitory; fluorescent label: DsRed
In short: as §1

Row | Compound | normalized GFP fluorescence [1] | normalized DsRed fluorescence [2]
1 | OC[C@H]1O[C@@H](O[C@@H]2[C@@H](CO)O[C@](O)(CO)[C@H]2O)[C@H](O)[C@@H](O)[C@H]1O | 0.29 | 0.712
2 | CCN(CC)CCNC(=O)c1ccc(N)cc1 | 0.328 | 0.696
3 | CC(=O)N(CC(O)CN(C(C)=O)c1c(I)c(C(=O)NCC(O)CO)c(I)c(C(=O)NCC(O)CO)c1I)c1c(I)c(C(=O)NCC(O)CO)c(I)c(C(=O)NCC(O)CO)c1I (stereo not drawn) | 0.268 | 0.83
4 | Clc1ccc(CSC(Cn2ccnc2)c2ccc(Cl)cc2Cl)cc1 (stereo not drawn) | -0.00367 | 0.00806
5 | Cc1nnc(NS(=O)(=O)c2ccc(N)cc2)s1 | 0.326 | 1.88
6 | CCCc1nc(C(C)(C)O)c(C(=O)OCc2oc(=O)oc2C)n1Cc1ccc(-c2ccccc2-c2nnn[nH]2)cc1 | 0.0265 | 0.605
7 | Cc1c(O)c(=O)ccn1C [Deferiprone] | 0.292 | 0.96
8 | CCCN1CCCC[C@H]1C(=O)Nc1c(C)cccc1C [Ropivacaine HCl] | 0.242 | 1.01
9 | O=C(NCC1CCCCN1)c1cc(OCC(F)(F)F)ccc1OCC(F)(F)F (stereo not drawn) | 0.508 | 0.624
10 | CC(C)CN(C[C@@H](O)[C@H](Cc1ccccc1)NC(=O)O[C@H]1CCOC1)S(=O)(=O)c1ccc(N)cc1 [Amprenavir (Agenerase)] | 0.174 | 0.506
11 | CC1(C)[C@@H](O)CC[C@]2(C)[C@H]3C(=O)C=C4[C@@H]5C[C@@](C)(C(=O)O)CC[C@]5(C)CC[C@@]4(C)[C@]3(C)CC[C@@H]12 [Enoxolone (Glycyrrhetin)] | 0.0336 | 0.987
12 | CN(C)CCc1c[nH]c2ccc(CS(=O)(=O)N3CCCC3)cc12 | 0.546 | 1
13 | O=P(O)(O)C(O)(Cn1ccnc1)P(=O)(O)O [Zoledronic Acid (Zoledronate)] | 0.313 | 0.685
14 | CNC(=C[N+](=O)[O-])NCCSCc1ccc(CN(C)C)o1 | 0.32 | 0.742
15 | C[N+](C)(C)CCO.[Cl-] | 0.657 | 0.615
16 | Cc1ccnc2c1NC(=O)c1cccnc1N2C1CC1 | 0.755 | 0.431
17 | C[C@H](NCc1ccc(OCc2cccc(F)c2)cc1)C(N)=O | 0.957 | 0.675

Row | Compound | normalized GFP fluorescence [1] | normalized DsRed fluorescence [2]
18 | O=C1CN2Cc3c(ccc(Cl)c3Cl)N=C2N1 | 0.237 | 0.896
19 | Nc1ccn([C@@H]2CS[C@H](CO)O2)c(=O)n1 | 0.367 | 0.767
20 | OC[C@H]1O[C@@H](c2ccc(Cl)c(Cc3ccc(O[C@H]4CCOC4)cc3)c2)[C@H](O)[C@@H](O)[C@@H]1O | 0.499 | 0.698
21 | Cc1nc2n(c(=O)c1CCN1CCC(c3noc4cc(F)ccc34)CC1)CCCC2O (stereo not drawn) | 0.379 | 0.72
22 | CCCCCCCCCCCCCCCCCCCCCCO | 0.3 | 0.765
23 | CCCCCNC(=N)N/N=C/c1c[nH]c2ccc(OC)cc12 | 0.0155 | 0.587
24 | COc1cc2c(Oc3ccc4[nH]c(C)cc4c3F)ncnc2cc1OCCCN1CCCC1 [Cediranib (AZD2171)] | -0.00111 | 1.4
25 | CNS(=O)(=O)Cc1ccc2[nH]cc(CCN(C)C)c2c1 | 0.345 | 0.758
26 | CN1CCN(c2c(F)cc3c(=O)c(C(=O)O)cn(CCF)c3c2F)CC1 [Fleroxacin (Quinodis)] | 0.0169 | 0.075
27 | Clc1ccc(C(Cn2ccnc2)OCc2c(Cl)cccc2Cl)c(Cl)c1 (stereo not drawn) [Isoconazole nitrate (Travogen)] | -0.00251 | 0.00958
28 | OCCOCCN1CCN(C(c2ccccc2)c2ccc(Cl)cc2)CC1 (stereo not drawn) | -0.0253 | 0.833
29 | O=C(O)COCCN1CCN(C(c2ccccc2)c2ccc(Cl)cc2)CC1 (stereo not drawn) | 0.0457 | 0.556
30 | CNC(=O)c1ccc(N2C(=S)N(c3ccc(C#N)c(C(F)(F)F)c3)C(=O)C2(C)C)cc1F [MDV3100 (Enzalutamide)] | 0.245 | 0.592
31 | CC(C)[N+](C)(CCOC(=O)C1c2ccccc2Oc2ccccc21)C(C)C | 0.295 | 0.691
32 | O=C1NCC2(CCN(CCc3ccccc3)CC2)O1 | 0.307 | 0.724
33 | Nc1nc(Cl)nc2c1ncn2[C@H]1C[C@H](O)[C@@H](CO)O1 [Cladribine] | 0.546 | 0.824
34 | C[C@]12CCC(=O)C=C1CC[C@@H]1[C@@H]2[C@@H](O)C[C@@]2(C)[C@H]1CC[C@]2(O)C(=O)CO | 0.268 | 0.562
